ST2 IL33 inh – inhibitors of human ST2 (IL1RL1) binding to IL-33, primary screen, biochemical, AlphaLISA. inhibition, % for hits at 17 µM. AID 1259354, 2018. AlphaLISA ST2-Fc/biotin-IL-33 interaction, 1 h. Interleukin-1 receptor-like 1 (Homo sapiens), Q01638. hit rate 2.3% among 78,000; in the data active = inhibition above about 30%
Target sequence (Q01638 whole entry, looked up): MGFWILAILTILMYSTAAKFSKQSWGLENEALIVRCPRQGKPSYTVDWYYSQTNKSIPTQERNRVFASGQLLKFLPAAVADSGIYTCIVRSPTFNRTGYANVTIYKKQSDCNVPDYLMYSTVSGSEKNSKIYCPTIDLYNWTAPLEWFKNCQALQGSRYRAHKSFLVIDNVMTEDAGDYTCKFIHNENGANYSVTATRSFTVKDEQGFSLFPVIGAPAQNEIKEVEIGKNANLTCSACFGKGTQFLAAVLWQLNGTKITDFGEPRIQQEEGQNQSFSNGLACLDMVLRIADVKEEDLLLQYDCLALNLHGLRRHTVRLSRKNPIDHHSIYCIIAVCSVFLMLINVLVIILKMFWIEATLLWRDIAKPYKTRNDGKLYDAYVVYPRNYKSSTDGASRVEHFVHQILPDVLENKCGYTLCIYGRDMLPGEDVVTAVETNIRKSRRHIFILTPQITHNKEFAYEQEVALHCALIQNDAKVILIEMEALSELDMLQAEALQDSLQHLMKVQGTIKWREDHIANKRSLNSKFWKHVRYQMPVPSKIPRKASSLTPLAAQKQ
Numbers stand for hits; 0 = inactive; ! = not active in a repeat. This excerpt belongs to a sample that is enriched for hits.

SMILES	ST2 IL33 inh
COc1ccc(C2=CC(c3ccccc3)n3ncnc3N2)cc1 (stereo not drawn)	0
O=C1CCCC2=C1C(c1ccc(F)cc1)c1c(nc(SCc3ccccc3)[nH]c1=O)N2 (stereo not drawn)	0
C=CCn1c(-c2ccccc2)csc1=Nc1cccc([N+](=O)[O-])c1	59%
COc1ccc(S(=O)(=O)N2CC[C@H](c3nc4ccccc4n3C)C2)cc1	0
CC(C)CC(C(=O)Nc1cccc(C(F)(F)F)c1)N1C(=O)c2ccccc2C1=O (stereo not drawn)	0
O=C(NCc1ccc(F)cc1)c1cc2c(s1)CN(C1CCCCCC1)C2	0
O=C(N[C@H]1C[C@H]2C(=O)NC[C@@H](CCC(=O)N3CCN(c4ccccn4)CC3)N2C1)c1cccs1	33.0%
O=C(NCc1ccc(Cl)cc1Cl)N1CCOC(C(F)(F)F)C1 (stereo not drawn)	0
CC(=O)N[C@H]1CC[C@]2(C)CC[C@@H]([C@H](C)C(=O)NCCN3CCCC3)[C@H](O)[C@H]2[C@@H]1C	0
COc1ccc(C2C(C#N)=C(N)Oc3n[nH]c(C)c32)cc1OCc1ccccc1 (stereo not drawn)	0
COc1ccccc1NC(=O)N1C[C@@H]2C[C@H](C1)c1ccc(-c3ccc(NC(C)=O)cc3)c(=O)n1C2	0
CCN(CC)S(=O)(=O)NCC1CCN(Cc2cccs2)C1 (stereo not drawn)	0
Oc1ccc(N=Cc2cccc(I)c2O)cc1-c1nc2ccccc2o1	41%
COc1ccc(C(=O)N[C@H]2C[C@@H](c3nc(-c4ccc(OC(F)(F)F)cc4)no3)N(C)C2)cc1	0
O=C1NC(=O)c2cc(Nc3ccccc3)c(Nc3ccccc3)cc21	0
Cc1ccc(C(=O)Nc2ccc(N3CCCC3)cc2)cc1Cl	53.0%
Cc1ccc2oc(/C=C/c3nc4cc(C)ccc4o3)nc2c1	0
Nc1nc(-c2ccc(-c3ccccc3)cc2)cs1	0
C#CCN(Cc1ccc(C)cc1)C(=O)CC(=O)Nc1ccc(C)cc1	0
COc1ccc(C2=NN(C(=O)c3ccc(Br)o3)C(c3ccc(F)cc3)C2)cc1OC (stereo not drawn)	0
CC(C)(C)n1nc2c(c1NC(=O)c1ccc(F)cc1)CS(=O)C2 (stereo not drawn)	0
Cc1c(C(=O)O)sc2ncnc(N3CCN(c4ccccc4F)CC3)c12	0
O=C(Nc1ccc(Cl)c(Cl)c1)c1ccccc1Br	0
Cc1cc(C)cc(N(C(=O)c2ccccc2C)C2C=CS(=O)(=O)C2)c1 (stereo not drawn)	0
Cc1ccc(S(=O)(=O)N2CCc3ccccc32)cc1C(N)=O	0
SMILES	ST2 IL33 inh
O=C(Nc1ccccc1F)C1CCN(C(=O)c2cccs2)CC1	0
CC1=NC(Nc2nc(C)c3ccccc3n2)=NC(C)(C)C1	36%
CN1CCNC(=O)C1CC(=O)N1CCN(CCc2ccncc2)CC1 (stereo not drawn)	0
Cc1c(C(=O)NCc2ccco2)oc2ccc(S(=O)(=O)N3CC(C)CC(C)C3)cc12 (stereo not drawn)	0
Cc1ccc(-c2nc(N3CCN(CCO)CC3)ncc2-c2ccccc2C)cc1	0
O=C(O)CCC(C(=O)O)N1C(=O)c2ccccc2C1=O (stereo not drawn)	0
COc1ccc(NC2=CC(=NS(=O)(=O)c3ccc(C)cc3)c3ccccc3C2=O)cc1	92.0%
Cc1ccccc1-c1noc(CCC(=O)NC(C)Cc2ncccc2C)n1 (stereo not drawn)	0
CC(C)C(Nc1ccc(C(F)(F)F)cc1[N+](=O)[O-])C(=O)O (stereo not drawn)	0
Cc1cnn(-c2ccc3nnc(-c4ccc(Cl)cc4)n3n2)c1	36%
CCN(Cc1ccccc1)C(=O)c1cccn2c(=O)c3c4c(sc3nc12)CCCC4	0
O=C1OC(c2cccc([N+](=O)[O-])c2)=N/C1=C\c1ccc(Cl)cc1Cl	0
CCOC(=O)C1=C(C)NC2=C(C(=O)C(C(=O)OC)C(C)C2)C1c1ccc(CC)cc1 (stereo not drawn)	0
COc1ccccc1NC(=O)CSc1nc2c(cc1C#N)CCCCC2	0
Cc1cc(C)cc(-n2c(CN3CCN(C(=O)Nc4c(C)cccc4C)CC3)nc3cccnc32)c1	0
CC1(C)Cc2ccccc2-c2nnc(-c3ccccc3)n21	0
CCOc1ccccc1NC(=O)C1c2cc(OC)c(OC)cc2C(=O)N(C)C1c1cccs1 (stereo not drawn)	0
CSC1=C(C#N)C(c2cccc(Cl)c2)CC(=O)N1 (stereo not drawn)	0
CC1=NN(c2cc(C(=O)O)cc(C(=O)O)c2)C(=O)/C1=C\c1ccc(N(C)C)cc1	76%
CN(C)c1ccc(/C=C2\N=C(c3ccc([N+](=O)[O-])cc3)OC2=O)cc1	0
O=C(O)c1cccc(NC(=O)c2cccc(C(=O)Nc3cccc(C(=O)O)c3)c2)c1	0
Cc1cc(C)n(-c2ccc(NC(=O)C3CCN(CC4CC=CCC4)CC3)cc2)n1 (stereo not drawn)	0
O=C(O)c1ccc(O)c(C=Nc2cccc(-c3nc4ccccc4o3)c2)c1	0
CCn1ccnc1CN(CC1CCN(C2Cc3ccccc3C2)CC1)CC1CCCO1 (stereo not drawn)	0
Cc1nc2ccc3nc(NC(=O)c4ccccc4Cl)sc3c2s1	0
SMILES	ST2 IL33 inh
COc1ccc2oc(=Nc3ccccc3F)c(C(=O)NC(C)=O)cc2c1	0
Cc1ncsc1CCC(=O)NCc1ccccc1-n1ccnc1C	0
CC(C)c1noc([C@@H]2Cc3nc[nH]c3CN2Cc2cccc(OC(F)(F)F)c2)n1	0
O=C(Nc1ccccc1C1CC1)c1ccc(Cl)cc1	0
N#CC1=C2SCN(c3ccc(Cl)cc3)CN2C(=O)CC1c1ccccc1F (stereo not drawn)	0
Cc1nnsc1Cn1cc(C(C)c2ccccc2)nn1 (stereo not drawn)	0
COc1ccc(N2CCN(CCCNC(=O)c3cccn3-c3nnc(N4CCCCC4)s3)CC2)cc1	31%
O=C1CC(c2ccccc2)CC2=C1C(c1c(F)cccc1Cl)Nc1ccccc1N2 (stereo not drawn)	0
O=C1/C(=C\c2cccc([N+](=O)[O-])c2)N=C2CCCCCN12	36%
O=C(c1cc(COc2cccc3cccnc23)on1)N1C[C@@H]2CC[C@H]1C2	0
CCCCCCCCCCC1C(=O)OC(C(=O)O)C1(O)C(=O)O (stereo not drawn)	0
O=C(Nc1ccc(F)c(Cl)c1)c1cc(-c2ccc(Cl)cc2)on1	0
O=c1oc2ccccc2cc1-c1csc(Nc2ncccn2)n1	34%
CCOc1ccccc1N1CCN(Cc2ccc([N+](=O)[O-])cc2)CC1	0
O=C(NC[C@H]1O[C@@H](CC(=O)N2CCCC2)[C@H](O)[C@@H]1O)c1ccccc1	0
O=C(COC(=O)c1ccccc1O)c1ccc(Br)cc1	90%
Cc1ccc(S(=O)(=O)Nc2ccccc2CNC(C)(C)C)cc1	0
Cc1ccc(C(=O)N2CCC(C(N)=O)CC2)cc1Cl	0
Cc1noc([C@@H]2C[C@H](NC(=O)c3ccc(F)cc3)CN2C)n1	40%
CN(CCC1CCCCO1)C(=O)c1cn(C/C=C/c2ccccc2)nn1 (stereo not drawn)	0
CCCCN(C)Cc1ccc([N+](=O)[O-])cc1	0
C=CCn1c(SCC(=O)Nc2ccccc2[N+](=O)[O-])nc2sc(CC)cc2c1=O	30%
O=C(CN1C(=O)S/C(=C\c2ccccc2OCc2cccc(F)c2)C1=O)N1CCOCC1	30%
CC(=O)Nc1ccc2c(c1)Cc1cc(NC(C)=O)ccc1-2	0
O=C(Nc1ccc(Cc2ccncc2)cc1)c1ccc([N+](=O)[O-])cc1Cl	0
SMILES	ST2 IL33 inh
CCN(CCNC(=O)CN(C)S(=O)(=O)c1ccc2c(c1)CCC(=O)N2)c1ccccc1	0
Nc1cc2c3c(cccc3n1)C(=O)c1ccccc1-2	34.0%
COc1ccc(N(CC(=O)Nc2ccccc2Cl)S(=O)(=O)c2ccccc2)cc1	0
Cc1ccc(S(=O)(=O)N=C(CN2CCOCC2)N2CCCCC2)cc1	0
CCCCn1cnc2c(cnn2-c2ccc(Cl)cc2)c1=O	30%
O=C1CC(NCc2ccccn2)CN1CCCc1ccccc1 (stereo not drawn)	53%
CCc1ccc(-c2cn3c(C(=O)N4[C@@H]5CC[C@H]4CNC(=O)C5)csc3n2)cc1	36%
O=C1NC(=Nc2cccc(Cl)c2Cl)S/C1=C/c1ccco1	0
